Among all 340,000 compounds or so, about 1,700 (0.5%) were called active. About 2% were inconclusive and are not listed. What follows is part of a selection rich in actives, with near analogues and random picks from the rest. Values without a mark were called inactive. No stated cut-off is given here; in the data, active means activity change below about -65%; inconclusive means mostly about -30% to -63%; inactive means weaker than that.
On the % scale 0 is the no-effect control and ±100 the full control effect.

For the assay, the system named is CtBP / adenovirus E1A interaction (AlphaScreen). The assay is described as follows: qHTS Assay for Inhibitors of the CtBP/E1A Interaction. Particulars: AlphaScreen GST-E1A/His-CtBP binding, 1536-well; hits give low values. An excerpt:
Carboxyl-terminal binding protein (CtBP) is a co-repressor for many transcription factors. […] Our studies have shown that CtBP is overexpressed in multiple human cancers, including lung, breast, and head and neck cancers. In particular, it is over-expressed in 50% of primary lung cancer and 90% of metastatic lesions. CtBP suppresses epithelial-specific genes as well as genes critical for apoptosis, providing the underlying molecular mechanism for its role in tumorigenesis. […] Based on the above data, we hypothesize that 1) CtBP suppresses the pro-apoptotic and epithelial genes, therefore overexpressed CtBP in human cancer cells increases EMT and cancer survival; 2) decreasing CtBP's function represents a targeted therapy for lung cancer and potentially multiple cancer types. As a co-repressor, CtBP binds to E1A and other transcription factors through a conserved peptide motif to carry out its action. Inhibiting this interaction using small molecules can potentially serve as effective cancer therapeutics.
To this end, we have developed a homogenous AlphaScreen assay targeting the CtBP/E1A interaction. We performed a large scale HTS of the Molecular Libraries Small Molecule Repository (MLSMR) to identify inhibitors of the CtBP/E1A interaction as potential anti-cancer therapeutics. Compounds identified can also be used as chemical probes to better understand the biological functions of CtBP.
NIH Chemical Genomics Center [NCGC]
NIH Molecular Libraries Probe Centers Network [MLPCN]
Assay Submitter (PI): Rui Zhao, University of Colorado Denver
The first step of the 5uL AlphaScreen assay is to dispense assay buffer (50 mM Tris, pH 8.0, 300 mM NaCl, 0.05% BSA, 0.02% Tween 20, 1 mM TCEP) into a Greiner 1536 white solid bottom microtiter plate (789175-F). Five microliters is added to Column 1, 4 uL is added to Column 2 and 3 uL is added to Columns 3 through 48. A 5X protein solution (125 nM GST-E1A protein + 125 nM His-tagged CtBP protein) is mixed and 1 uL is dispensed to Columns 3-48. Using a 1536 pintool, 23 nL of compound is transferred to the assay plate and the plate is incubated with a lid at 37 deg C in the dark for two hours. A solution of 5X AlphaScreen beads is mixed (50 ug/mL Glutathione linked donor beads + Nickel chelated acceptor beads) and 1 uL is dispensed to Columns 2-48. The assay plate is incubated for one hour, with a lid, at 37 deg C in the dark. The plate is read using a Perkin Elmer Envision using an AlphaScreen protocol.
Consider `CCCCC(=O)N/N=C/c1c(O)n(CCC2=CCCCC2)c(=O)[nH]c1=O`, for which the activity change is -82.9% (active).
Take `COc1ccc(CCn2c(O)c(C=NC3CC3)c(=O)[nH]c2=O)cc1OC`: the activity change was -7.4%.
In the case of `CCOC(=O)[C@]12Cc3cc(OC)ccc3[C@H]1N(C(C)C)C(=O)c1ccccc12` it was -1.62%.
For `O=c1[nH]c2ccccc2n1C1CCN(C(c2ccccc2)c2nnnn2Cc2ccccc2)CC1` (stereo not given) the value was -12.7%.
In the case of `CC(C)c1ccc(-n2c(O)c(/C=N/N3CCOCC3)c(=O)[nH]c2=S)cc1` it was -2.7%.
`COc1ccc(-n2nnnc2C(c2cccc3ccccc23)N2CCC(n3c(=O)[nH]c4ccccc43)CC2)cc1` (stereo not given): the activity change was -14.3%.
`CC/C(=N\NC(=O)c1ccccc1O)c1c(O)n(Cc2ccccc2)c(=O)[nH]c1=O`: the activity change was -5.73%.
With `CC(=CCOc1ccc2ccc(=O)oc2c1)C1=CC(=O)C(C)(C)O1`, the activity change is 1.99%.
For `COC(=O)C1=C(c2ccc(OCc3ccccc3)cc2)C[C@@H]2CC[C@H]1N2C(=O)NCc1ccc(Cl)cc1` the value was 0.0513%; for `CCC(C)n1c(O)c(/C=N/Nc2nc3c(c(=O)n(C)c(=O)n3C)n2C)c(=O)[nH]c1=S` (stereo not given), -83.2% (active); for `O=C(N/N=C/c1c(O)n(Cc2ccccc2)c(=O)[nH]c1=O)c1ccccc1`, -72.7% (active).
On to `Cc1cccc(-n2c(O)c(/C=N/N3CCOCC3)c(=O)[nH]c2=S)c1`, for which the activity change was 9.2%.
Consider `O=C1NCN(c2ccccc2)C12CCN(C(c1cccs1)c1nnnn1C1CCCCC1)CC2` (stereo not given), for which the activity change was -7.02%.
Take `O=c1[nH]c(=O)n(CCc2ccc(F)cc2)c(O)c1/C=N/N1CCCCC1`: the activity change was -1.47%.
Regarding `COc1cccc(C(c2nnnn2-c2ccc3c(c2)OCCO3)N2CCC3(CC2)C(=O)NCN3c2ccccc2)c1OC` (stereo not given), the activity change is -13%.
With `O=c1[nH]c(=O)n(Cc2ccccc2)c(O)c1/C=N/Nc1c(F)c(F)c(F)c(F)c1F`, the activity change was 4.41%.
For the compound `O=c1[nH]c(=S)n(C2CC2)c(O)c1/C=N/N1CCOCC1`, the activity change was -2.5%.
Regarding `COC(=O)C[C@H]1CC[C@H]2NC[C@@H](O)COC[C@@H]2O1`, the activity change was -7.3%.
As to `O=C(N/N=C/c1c(O)n(C2CC2)c(=S)[nH]c1=O)c1ccccc1Cl`, the activity change is -92.7% (active).
On to `COC(=O)CN(CCCl)P1(=O)OCCCN1CCCl` (stereo not given), for which the activity change was 2.9%.
For `O=c1[nH]c2ccccc2n1C1CCN(C(c2ccnc3ccccc23)c2nnnn2Cc2ccccc2)CC1` (stereo not given), the activity change was -7.28%.
For `CCOC(=O)[C@]12Cc3ccccc3[C@H]1N(C1CCCCC1)C(=O)c1cc(OC)ccc12` the value was -16.5%; for `O=C(N/N=C/c1c(O)n(C2CC2)c(=S)[nH]c1=O)c1ccccc1`, -92.7% (active).
In the case of `O=C(NCC1=C(c2ccc3ccccc3c2)C[C@@H]2CC[C@H]1N2Cc1ccco1)c1cccs1` it was -23.4%; in that of `COc1ccccc1-n1c(O)c(C=NC2CC2)c(=O)[nH]c1=O`, 7.53%.

(Values after PubChem BioAssay AID651724 (National Center for Advancing Translational Sciences (NCATS), 2012).)
